Measured values taken from the supplement of paper PMC11732987, “Enantioselective OTUD7B fragment discovery through chemoproteomics screening and high-throughput optimisation” (Communications Chemistry, 2025).

Legend:
Assay in all cases: log2 ratio of Biotin-Ahx-Ub-VS probe labelling (fragment/DMSO); higher = less target engagement (more negative = stronger competition), active = hit call of the paper (q ≤ 0.05, log2 ratio ≤ -1)
Conditions in all cases: compound concentration: 200 uM; treatment time: 3 h
USP42 = molecular target: T1, USP42 (UniProt Q9H9J4)
T1 sequence (whole entry): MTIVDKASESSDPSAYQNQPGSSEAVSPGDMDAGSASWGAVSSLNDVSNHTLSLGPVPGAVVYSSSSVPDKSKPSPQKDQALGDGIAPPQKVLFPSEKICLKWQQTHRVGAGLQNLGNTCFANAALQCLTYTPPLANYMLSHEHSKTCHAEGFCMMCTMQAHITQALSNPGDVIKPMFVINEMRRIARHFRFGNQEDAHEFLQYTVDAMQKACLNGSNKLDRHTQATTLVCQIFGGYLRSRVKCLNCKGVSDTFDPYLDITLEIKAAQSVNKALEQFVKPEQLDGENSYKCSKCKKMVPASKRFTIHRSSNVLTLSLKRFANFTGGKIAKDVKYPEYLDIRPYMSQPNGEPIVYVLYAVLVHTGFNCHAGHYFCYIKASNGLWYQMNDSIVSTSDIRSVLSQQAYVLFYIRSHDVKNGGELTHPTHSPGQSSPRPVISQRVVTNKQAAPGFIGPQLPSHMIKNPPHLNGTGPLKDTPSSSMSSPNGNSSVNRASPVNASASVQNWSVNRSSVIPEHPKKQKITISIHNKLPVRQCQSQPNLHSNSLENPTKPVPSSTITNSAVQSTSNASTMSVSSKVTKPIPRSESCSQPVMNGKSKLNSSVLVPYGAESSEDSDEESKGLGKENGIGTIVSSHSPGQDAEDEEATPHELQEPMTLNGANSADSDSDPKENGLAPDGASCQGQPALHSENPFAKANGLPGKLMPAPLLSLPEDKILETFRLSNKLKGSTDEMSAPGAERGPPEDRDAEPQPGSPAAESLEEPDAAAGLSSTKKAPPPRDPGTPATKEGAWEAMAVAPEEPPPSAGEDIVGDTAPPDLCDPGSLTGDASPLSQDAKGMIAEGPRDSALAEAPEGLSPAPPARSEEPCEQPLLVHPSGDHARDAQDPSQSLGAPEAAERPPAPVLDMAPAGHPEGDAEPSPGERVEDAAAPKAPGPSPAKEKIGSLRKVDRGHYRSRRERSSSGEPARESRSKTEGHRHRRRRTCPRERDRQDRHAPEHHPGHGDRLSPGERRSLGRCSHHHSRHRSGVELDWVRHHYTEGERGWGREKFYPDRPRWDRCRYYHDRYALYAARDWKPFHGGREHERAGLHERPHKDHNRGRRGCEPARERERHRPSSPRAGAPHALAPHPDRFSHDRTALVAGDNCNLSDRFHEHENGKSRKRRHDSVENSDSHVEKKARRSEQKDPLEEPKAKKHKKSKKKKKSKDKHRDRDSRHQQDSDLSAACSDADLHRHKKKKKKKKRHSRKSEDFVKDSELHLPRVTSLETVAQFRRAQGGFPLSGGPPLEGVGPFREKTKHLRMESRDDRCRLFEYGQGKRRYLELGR
Summary of the method: (§1)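 HEK293T lysate (495 µg per sample, in Tris/CHAPS/IGEPAL buffer with protease inhibitors) was treated in triplicate with fragment at 200 µM or with DMSO for 3 h. It was then treated with Biotin-Ahx-Ub-VS (0.5 µM final) for 1 h. Labelled DUBs were NeutrAvidin-enriched, digested with LysC and trypsin, and run by diaPASEF LC-MS/MS. Spectronaut label-free quantities were global-median-normalised. Values are average log2 ratios fragment/DMSO by unpaired t-test, using proteins with ≥2 unique peptides.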

USP46 = USP46 (UniProt P62068)
Summary of the method: as §1

USP47 = molecular target: T2, USP47 (UniProt Q96K76)
T2 sequence (whole entry): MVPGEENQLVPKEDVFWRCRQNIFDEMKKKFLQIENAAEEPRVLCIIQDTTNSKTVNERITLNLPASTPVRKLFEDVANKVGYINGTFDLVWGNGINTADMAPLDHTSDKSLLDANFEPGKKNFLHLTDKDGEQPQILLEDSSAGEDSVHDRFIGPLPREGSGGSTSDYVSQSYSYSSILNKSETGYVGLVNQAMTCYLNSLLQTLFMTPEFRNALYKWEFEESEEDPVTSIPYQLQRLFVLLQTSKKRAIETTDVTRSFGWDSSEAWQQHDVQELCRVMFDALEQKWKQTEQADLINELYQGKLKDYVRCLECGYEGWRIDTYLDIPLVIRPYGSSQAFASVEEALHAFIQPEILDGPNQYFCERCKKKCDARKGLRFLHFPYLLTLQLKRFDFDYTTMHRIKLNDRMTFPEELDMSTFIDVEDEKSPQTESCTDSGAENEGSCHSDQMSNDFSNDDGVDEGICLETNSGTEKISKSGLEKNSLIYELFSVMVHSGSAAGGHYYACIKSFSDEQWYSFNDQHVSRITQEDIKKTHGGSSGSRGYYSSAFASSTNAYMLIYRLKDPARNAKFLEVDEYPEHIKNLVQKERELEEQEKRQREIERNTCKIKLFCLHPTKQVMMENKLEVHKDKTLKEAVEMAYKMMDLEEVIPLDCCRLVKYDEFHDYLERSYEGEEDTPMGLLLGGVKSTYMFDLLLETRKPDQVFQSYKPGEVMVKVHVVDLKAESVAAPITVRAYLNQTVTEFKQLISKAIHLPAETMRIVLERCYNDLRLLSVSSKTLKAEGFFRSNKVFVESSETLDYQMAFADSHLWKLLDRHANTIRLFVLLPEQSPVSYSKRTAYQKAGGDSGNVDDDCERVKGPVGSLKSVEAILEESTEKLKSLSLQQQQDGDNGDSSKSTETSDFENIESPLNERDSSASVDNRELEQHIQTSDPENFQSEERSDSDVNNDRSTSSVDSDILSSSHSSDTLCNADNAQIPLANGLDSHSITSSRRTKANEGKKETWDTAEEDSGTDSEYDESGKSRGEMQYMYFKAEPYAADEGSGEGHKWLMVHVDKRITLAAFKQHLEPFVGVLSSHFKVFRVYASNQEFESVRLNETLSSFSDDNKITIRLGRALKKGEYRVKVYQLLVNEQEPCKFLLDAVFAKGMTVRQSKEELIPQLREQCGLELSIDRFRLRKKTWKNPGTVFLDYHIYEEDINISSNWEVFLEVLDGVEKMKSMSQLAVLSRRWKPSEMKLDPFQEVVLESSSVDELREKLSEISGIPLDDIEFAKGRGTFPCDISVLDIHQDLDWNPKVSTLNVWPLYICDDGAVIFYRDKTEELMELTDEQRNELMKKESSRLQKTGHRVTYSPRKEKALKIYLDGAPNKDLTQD
Summary of the method: as §1

USP48 = molecular target: T3, USP48 (UniProt Q86UV5)
T3 sequence (whole entry): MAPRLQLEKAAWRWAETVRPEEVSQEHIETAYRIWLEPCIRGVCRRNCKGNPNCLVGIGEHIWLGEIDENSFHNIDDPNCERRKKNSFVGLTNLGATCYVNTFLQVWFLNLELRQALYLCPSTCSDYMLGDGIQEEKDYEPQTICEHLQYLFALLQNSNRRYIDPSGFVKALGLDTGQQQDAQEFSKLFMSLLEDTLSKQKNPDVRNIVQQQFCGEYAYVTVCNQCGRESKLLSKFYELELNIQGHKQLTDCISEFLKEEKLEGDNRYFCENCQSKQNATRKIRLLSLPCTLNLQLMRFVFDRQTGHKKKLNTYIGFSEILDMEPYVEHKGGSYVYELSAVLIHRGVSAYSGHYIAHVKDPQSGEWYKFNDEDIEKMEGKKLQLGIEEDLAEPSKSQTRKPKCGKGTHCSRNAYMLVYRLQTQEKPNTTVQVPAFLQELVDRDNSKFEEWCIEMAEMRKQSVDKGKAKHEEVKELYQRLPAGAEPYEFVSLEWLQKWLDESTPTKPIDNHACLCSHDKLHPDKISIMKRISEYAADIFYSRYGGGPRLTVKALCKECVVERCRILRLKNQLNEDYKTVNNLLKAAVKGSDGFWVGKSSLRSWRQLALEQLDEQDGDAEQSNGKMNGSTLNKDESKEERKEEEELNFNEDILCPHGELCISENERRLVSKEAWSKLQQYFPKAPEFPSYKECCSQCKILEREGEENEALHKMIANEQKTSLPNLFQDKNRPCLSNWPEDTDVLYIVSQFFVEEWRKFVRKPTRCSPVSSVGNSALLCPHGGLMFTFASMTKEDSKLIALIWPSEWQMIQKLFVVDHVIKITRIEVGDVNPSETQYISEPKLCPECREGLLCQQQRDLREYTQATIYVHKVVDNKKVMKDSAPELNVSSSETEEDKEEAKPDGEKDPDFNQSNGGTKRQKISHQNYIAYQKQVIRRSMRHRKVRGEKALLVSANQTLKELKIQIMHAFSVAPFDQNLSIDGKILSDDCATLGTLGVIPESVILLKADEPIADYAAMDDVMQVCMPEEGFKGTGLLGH
Summary of the method: as §1

USP5 = molecular target: T4, USP5 (UniProt P45974)
T4 sequence (whole entry): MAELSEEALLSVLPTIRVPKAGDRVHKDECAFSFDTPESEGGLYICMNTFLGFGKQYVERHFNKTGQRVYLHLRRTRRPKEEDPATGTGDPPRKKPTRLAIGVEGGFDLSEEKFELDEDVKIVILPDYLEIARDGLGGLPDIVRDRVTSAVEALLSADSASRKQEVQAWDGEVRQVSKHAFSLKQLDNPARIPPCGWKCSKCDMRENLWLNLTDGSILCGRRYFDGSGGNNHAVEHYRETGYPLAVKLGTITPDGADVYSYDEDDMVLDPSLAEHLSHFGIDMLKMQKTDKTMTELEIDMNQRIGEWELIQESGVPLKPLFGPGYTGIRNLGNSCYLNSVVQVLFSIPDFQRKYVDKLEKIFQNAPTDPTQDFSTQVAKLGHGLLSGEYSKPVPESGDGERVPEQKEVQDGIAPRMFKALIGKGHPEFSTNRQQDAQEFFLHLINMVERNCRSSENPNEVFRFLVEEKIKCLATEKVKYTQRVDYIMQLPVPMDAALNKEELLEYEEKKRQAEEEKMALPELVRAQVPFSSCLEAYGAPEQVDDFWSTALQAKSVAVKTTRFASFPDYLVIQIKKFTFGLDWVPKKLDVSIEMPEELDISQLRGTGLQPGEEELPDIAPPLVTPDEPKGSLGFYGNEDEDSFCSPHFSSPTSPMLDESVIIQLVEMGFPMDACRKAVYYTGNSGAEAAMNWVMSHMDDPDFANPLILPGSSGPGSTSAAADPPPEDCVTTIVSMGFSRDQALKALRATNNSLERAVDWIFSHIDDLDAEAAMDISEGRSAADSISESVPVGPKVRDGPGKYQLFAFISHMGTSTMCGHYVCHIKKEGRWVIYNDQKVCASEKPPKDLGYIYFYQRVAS
Summary of the method: as §1

USP54 = USP54 (UniProt Q70EL1)
Summary of the method: as §1

USP7 = USP7 (UniProt Q93009)
Summary of the method: as §1

USP8 = molecular target: T5, USP8 (UniProt P40818)
T5 sequence (whole entry): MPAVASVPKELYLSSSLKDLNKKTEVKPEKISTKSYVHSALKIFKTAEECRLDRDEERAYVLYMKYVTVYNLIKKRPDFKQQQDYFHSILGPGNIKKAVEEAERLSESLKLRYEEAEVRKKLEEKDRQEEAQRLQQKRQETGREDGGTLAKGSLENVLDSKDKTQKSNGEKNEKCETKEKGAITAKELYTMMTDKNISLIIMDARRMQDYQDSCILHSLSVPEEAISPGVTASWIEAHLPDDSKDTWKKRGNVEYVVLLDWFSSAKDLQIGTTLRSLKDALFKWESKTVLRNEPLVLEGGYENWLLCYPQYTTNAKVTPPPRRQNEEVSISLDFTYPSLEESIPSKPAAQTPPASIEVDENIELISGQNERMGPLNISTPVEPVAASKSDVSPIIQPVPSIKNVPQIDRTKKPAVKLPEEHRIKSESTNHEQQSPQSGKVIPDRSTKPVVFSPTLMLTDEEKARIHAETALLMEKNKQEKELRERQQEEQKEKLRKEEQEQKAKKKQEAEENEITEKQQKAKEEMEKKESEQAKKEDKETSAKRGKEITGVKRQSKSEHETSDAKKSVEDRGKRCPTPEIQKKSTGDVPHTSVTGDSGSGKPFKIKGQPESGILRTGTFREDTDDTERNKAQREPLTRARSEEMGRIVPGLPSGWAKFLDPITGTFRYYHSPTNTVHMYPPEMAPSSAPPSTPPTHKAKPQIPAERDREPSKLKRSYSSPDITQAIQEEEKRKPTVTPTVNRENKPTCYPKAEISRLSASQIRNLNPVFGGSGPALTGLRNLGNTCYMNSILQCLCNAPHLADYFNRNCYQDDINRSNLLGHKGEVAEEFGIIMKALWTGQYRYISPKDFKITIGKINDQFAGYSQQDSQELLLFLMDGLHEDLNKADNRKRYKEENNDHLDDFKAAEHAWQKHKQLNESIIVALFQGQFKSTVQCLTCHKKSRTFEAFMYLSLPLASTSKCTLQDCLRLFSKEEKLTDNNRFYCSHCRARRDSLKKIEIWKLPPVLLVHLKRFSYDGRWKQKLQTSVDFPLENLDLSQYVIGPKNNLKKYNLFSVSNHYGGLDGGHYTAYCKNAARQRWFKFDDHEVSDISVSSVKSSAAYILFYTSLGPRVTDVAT
Summary of the method: as §1

USP9X = USP9X (UniProt Q93008)
Summary of the method: as §1

UniProt O00487 = molecular target: UniProt O00487
Summary of the method: as §1

Measured: log2 ratio of Biotin-Ahx-Ub-VS probe labelling

Chain of UniProt O00487 (O00487 whole entry): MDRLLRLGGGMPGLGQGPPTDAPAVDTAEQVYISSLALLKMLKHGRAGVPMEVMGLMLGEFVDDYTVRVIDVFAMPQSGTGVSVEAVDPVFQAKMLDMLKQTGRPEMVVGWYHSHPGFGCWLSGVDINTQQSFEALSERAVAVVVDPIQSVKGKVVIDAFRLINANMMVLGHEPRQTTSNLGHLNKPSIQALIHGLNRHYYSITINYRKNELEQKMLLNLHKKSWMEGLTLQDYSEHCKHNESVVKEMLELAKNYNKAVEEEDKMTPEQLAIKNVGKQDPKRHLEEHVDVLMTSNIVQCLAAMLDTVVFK
Chain of USP7 (Q93009 whole entry, looked up): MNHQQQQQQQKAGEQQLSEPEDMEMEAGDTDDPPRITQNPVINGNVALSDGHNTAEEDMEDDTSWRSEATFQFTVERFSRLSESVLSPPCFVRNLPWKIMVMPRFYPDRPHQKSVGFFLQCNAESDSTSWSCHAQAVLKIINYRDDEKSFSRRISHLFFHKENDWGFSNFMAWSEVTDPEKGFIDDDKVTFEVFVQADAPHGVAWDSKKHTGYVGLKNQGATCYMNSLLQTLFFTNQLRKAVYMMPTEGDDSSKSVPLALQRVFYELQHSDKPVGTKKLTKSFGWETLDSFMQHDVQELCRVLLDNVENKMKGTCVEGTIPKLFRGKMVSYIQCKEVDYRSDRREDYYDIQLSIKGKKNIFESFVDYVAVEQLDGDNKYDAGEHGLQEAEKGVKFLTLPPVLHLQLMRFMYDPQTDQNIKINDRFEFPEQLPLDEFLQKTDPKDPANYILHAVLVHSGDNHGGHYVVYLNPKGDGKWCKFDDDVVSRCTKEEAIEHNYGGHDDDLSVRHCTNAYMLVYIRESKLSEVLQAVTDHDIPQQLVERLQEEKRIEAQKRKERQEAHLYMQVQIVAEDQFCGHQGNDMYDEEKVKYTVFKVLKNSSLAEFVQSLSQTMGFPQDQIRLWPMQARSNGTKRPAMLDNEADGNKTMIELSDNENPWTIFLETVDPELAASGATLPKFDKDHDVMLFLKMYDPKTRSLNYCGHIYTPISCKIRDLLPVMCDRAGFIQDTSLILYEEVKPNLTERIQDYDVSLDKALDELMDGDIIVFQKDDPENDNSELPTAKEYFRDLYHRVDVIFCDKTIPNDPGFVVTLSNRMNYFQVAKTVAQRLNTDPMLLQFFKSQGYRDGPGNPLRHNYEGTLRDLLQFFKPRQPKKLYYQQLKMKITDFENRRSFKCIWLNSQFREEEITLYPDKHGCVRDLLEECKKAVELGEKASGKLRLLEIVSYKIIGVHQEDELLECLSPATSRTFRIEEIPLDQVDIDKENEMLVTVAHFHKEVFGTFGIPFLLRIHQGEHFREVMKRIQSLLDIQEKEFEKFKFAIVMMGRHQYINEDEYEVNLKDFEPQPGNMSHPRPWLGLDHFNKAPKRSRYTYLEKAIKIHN
Chain of USP54 (Q70EL1 whole entry): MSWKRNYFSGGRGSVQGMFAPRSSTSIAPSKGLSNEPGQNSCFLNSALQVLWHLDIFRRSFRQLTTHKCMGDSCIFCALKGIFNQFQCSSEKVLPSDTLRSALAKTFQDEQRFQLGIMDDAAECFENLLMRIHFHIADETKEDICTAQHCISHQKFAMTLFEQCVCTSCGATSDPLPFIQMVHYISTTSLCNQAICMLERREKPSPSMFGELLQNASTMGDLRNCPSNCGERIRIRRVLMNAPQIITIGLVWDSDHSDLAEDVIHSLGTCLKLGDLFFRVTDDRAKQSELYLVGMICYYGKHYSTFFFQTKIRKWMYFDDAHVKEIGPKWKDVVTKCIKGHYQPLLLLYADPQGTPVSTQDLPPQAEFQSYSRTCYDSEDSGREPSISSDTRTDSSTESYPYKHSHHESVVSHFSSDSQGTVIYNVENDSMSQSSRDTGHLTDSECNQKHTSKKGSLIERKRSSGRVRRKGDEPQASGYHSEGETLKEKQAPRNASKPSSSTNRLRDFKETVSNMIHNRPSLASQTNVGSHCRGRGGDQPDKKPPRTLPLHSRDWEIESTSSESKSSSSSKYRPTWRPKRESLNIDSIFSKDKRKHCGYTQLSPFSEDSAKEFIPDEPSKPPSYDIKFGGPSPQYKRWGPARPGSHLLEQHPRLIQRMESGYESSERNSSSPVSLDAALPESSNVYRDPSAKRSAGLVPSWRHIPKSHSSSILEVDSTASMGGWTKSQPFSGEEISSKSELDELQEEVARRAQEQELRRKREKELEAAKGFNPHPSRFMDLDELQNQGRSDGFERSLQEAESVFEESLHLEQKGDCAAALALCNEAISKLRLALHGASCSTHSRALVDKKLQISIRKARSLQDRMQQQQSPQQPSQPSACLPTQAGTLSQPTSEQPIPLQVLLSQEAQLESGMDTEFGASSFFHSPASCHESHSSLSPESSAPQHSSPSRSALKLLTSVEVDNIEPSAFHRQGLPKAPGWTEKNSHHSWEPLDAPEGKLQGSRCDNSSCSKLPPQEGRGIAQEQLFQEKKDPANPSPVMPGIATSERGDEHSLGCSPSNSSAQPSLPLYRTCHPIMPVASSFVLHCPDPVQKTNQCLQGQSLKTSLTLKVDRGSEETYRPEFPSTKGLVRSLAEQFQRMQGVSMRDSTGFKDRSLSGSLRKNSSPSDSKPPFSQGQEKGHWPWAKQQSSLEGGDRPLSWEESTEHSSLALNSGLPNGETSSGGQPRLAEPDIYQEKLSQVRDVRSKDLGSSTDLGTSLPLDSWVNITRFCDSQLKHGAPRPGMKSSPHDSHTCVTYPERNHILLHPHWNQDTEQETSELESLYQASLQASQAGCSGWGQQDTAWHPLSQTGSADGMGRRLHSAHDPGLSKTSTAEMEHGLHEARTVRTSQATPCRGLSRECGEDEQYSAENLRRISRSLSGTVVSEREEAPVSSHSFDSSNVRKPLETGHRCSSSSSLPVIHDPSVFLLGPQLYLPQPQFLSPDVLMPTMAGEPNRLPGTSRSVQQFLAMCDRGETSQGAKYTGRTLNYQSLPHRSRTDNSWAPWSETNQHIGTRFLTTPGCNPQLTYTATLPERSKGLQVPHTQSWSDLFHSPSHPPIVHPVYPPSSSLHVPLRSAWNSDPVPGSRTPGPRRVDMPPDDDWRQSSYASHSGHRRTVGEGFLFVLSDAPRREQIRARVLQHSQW
Chain of USP46 (P62068 whole entry): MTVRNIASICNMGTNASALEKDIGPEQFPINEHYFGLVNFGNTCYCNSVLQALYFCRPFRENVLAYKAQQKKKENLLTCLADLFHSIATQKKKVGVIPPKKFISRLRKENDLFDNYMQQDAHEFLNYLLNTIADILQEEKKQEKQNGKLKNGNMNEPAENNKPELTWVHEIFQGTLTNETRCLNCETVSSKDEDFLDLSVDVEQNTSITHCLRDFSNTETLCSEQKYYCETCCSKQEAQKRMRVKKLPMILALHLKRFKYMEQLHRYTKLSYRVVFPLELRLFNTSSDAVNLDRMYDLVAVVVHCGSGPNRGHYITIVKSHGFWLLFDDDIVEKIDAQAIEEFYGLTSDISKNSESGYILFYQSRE

COc1ccc(Cl)cc1NC(=O)CCl
inactive: USP42 0.21 | USP46 -0.265 | USP47 -0.266 | USP48 -0.394 | USP5 -0.409 | USP54 0.0369 | USP7 -0.593 | USP8 -0.171 | USP9X -0.48 | UniProt O00487 -0.298
